Screening data deposited in PubChem BioAssay by several laboratories.
SENP7 inh = inhibitors of human SENP7 protease; Q9BQF6; recombinant SENP7, Z-RLRGG-aminoluciferin luminescence, 40 min; inhibition, % at 5 µM; actives 1.5% (n = 330,000);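 active = inhibition above about 50% at the single test dose, limit read from the data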;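 also: plate controls were DMSO with enzyme for no effect and no enzyme buffer wells for full effect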
Target sequence (Q9BQF6 706-1050 limits assumed): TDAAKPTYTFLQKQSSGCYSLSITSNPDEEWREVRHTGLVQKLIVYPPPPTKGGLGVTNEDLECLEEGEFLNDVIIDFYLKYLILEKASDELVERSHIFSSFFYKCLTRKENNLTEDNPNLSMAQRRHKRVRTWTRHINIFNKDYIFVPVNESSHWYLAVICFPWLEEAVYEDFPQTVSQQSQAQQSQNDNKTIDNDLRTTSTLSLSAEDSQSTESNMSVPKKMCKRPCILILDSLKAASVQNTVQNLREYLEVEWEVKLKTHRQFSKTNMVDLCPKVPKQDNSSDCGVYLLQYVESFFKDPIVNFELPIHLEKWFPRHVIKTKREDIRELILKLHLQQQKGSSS
EBI2 block = blocks human EBI2 receptor beta-arrestin signaling. AID 651636. inhibition, % at 5 µM. actives 0.81% (n = 360,000). EBI2 beta-arrestin recruitment, luminescence, 7a,25-OHC stimulated; in the data active = inhibition above about 38%;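 also: enzyme fragment complementation signal reports receptor beta-arrestin coupling in cells; 0% = agonist plus DMSO wells and 100% = wells without agonist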
SENP8 block-1 = inhibitors of human SENP8 protease; Q96LD8; purified SENP8, Z-RLRGG-aminoluciferin cleavage, luminescence; inhibition, % at 10 µM; actives 1.2% (n = 330,000); AID 2540; in the data active = inhibition above about 50%
AHR act = human AHR activation; P35869; activation, % at 5 µM; actives 2.5% (n = 320,000); AID 2796; AHR-responsive luciferase reporter cells, luminescence; in the data active = activation above about 47%;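 also: 0% = vehicle wells and 100% = reference agonist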
SENP8 block-2 = SENP8 (human) protease inhibition | inhibition, % at 20 µM | actives 0.64% (n = 360,000) | recombinant SENP8, Nedd8 substrate fluorescence | Q96LD8; in the data active = inhibition mostly above about 40%, no sharp cut-off; inactive = mostly below about 27%
SENP6 inh = SENP6 protease inhibition. Q9GZR1. Recombinant SENP6 catalytic domain, aminoluciferin luminescence. inhibition, % at 10 µM. actives 1.8% (n = 330,000). AID 2599;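 active = inhibition above about 50% at the single tested dose, limit read from the data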;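 also: plate controls were DMSO wells with enzyme for no effect and DMSO wells lacking enzyme for full effect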
* marks the source's active call; other numbers are inactive results; · = no result shown. Hits are enriched below; roughly 5% of the tested compounds scored in any of these assays.

SMILES	SENP7 inh	EBI2 block	SENP8 block-1	AHR act	SENP8 block-2	SENP6 inh
COC(=O)c1ccc(/C=C/C(=O)O)cc1	-1	-7	-5	6	16	-21
CCOC(=O)CCCCC1C(CCCC(=O)OCC)C=NN1C (stereo unspecified)	·	11	·	·	-6	·
COC(=O)NNC(=S)Nc1ccc(Br)cc1	-2	3	-4	0	14	2
O=C(COC(=O)/C=C/c1cccc(Cl)c1)NC1CCCC1	1	-5	-12	1	4	-2
Oc1c(C=Nc2ccccc2Cl)[nH]c2ccccc12	7	5	8	57*	-43	14
CCc1cccc(CC)c1NC(=O)C1SC(=Nc2ccccc2C)C(c2nc3ccccc3s2)=C1N (stereo unspecified)	-2	16	-3	54*	5	-21
C[C@]12CC[C@@H]3c4ccc(OC(=O)c5ccccc5)cc4CC[C@H]3[C@@H]1CC[C@@H]2O	5	18	6	-4	1	6
COc1cc(NC(=O)c2ccc3c(c2)OCCO3)ccc1NC(=O)c1ccco1	0	0	6	-12	9	-10
CN(CC(=O)Nc1cc(C(F)(F)F)ccc1-n1cncn1)Cc1ccccc1N1CCOCC1	·	-2	·	·	23	·
COC(=O)N1CCCCC1c1cc(C(=O)Nc2ccc(OC)cc2C)no1 (stereo unspecified)	·	4	·	·	17	·
CC(=O)c1nn(-c2ccc(Br)cc2)cc1C(=O)c1ccco1	-15	26	-11	-4	14	-19
CCOc1ccccc1NC(=O)n1ncc2c(C)cccc21	-8	16	-10	48*	11	1
CCc1cc(=O)oc2cc(C)cc(OCC(=O)NCc3cccnc3)c12	0	4	1	49*	-305	5
Cc1cc(C(=O)N/N=C/c2c[nH]c3ccccc23)c(C)o1	2	-7	6	56*	-8	15
CCOC(=O)c1sc(Nc2nc3c(F)cccc3s2)cc1C	-13	19	-20	52*	-460	-39
CSc1nnc(-c2ccc(Cl)cc2Cl)o1	-4	4	-5	-3	9	3
CC(C)(C)c1cc(NC(=O)Nc2ccccc2)no1	7	1	13	9	23	30
COc1ccccc1CNc1ncc(-c2ccc(F)cc2)n1C	-2	2	-10	73*	-6	-13
CCN(CC)c1ccc2c(Cl)c(Br)c(=O)oc2c1	1	54*	-5	53*	-348	-4
O=C(CCN1C(=O)/C(=C\c2ccccc2)SC1=S)NNC(=O)c1ccccc1O	1	7	1	5	9	2
CN(C(=O)c1ccc(NC(=O)Cc2ccc([N+](=O)[O-])cc2)cc1)C1CC1	5	1	-4	1	11	-29
CCOC(=O)c1c(NC(=O)Nc2ccccc2)sc(C)c1C	-4	13	-5	49*	-36	-20
Cc1[nH]c2ccccc2c(=O)c1C(=O)/C=C/c1ccccc1	-4	16	-4	-2	23	3
Cc1c(C(=O)Nc2ccc(Cl)cn2)oc2ccccc12	-5	7	-16	64*	10	2
O=C(c1ccc([N+](=O)[O-])cc1[N+](=O)[O-])n1cnc2ccccc21	-7	-14	5	59*	18	13
SMILES	SENP7 inh	EBI2 block	SENP8 block-1	AHR act	SENP8 block-2	SENP6 inh
CC1CCN(C(=O)c2ccccc2NS(=O)(=O)c2ccccc2)CC1	6	9	8	2	6	13
COc1ccc(OC)c(/C=N/NC(=O)CCc2n[nH]c(=O)[nH]c2=O)c1	6	4	1	60*	-411	-8
Cc1n[nH]c(=S)n1/N=C/c1ccc(-c2ccccc2[N+](=O)[O-])o1	-10	3	2	60*	-23	29
NC(=O)c1ccccc1NC(=O)/C=C/c1cccc(Cl)c1	15	7	3	7	18	31
COc1ccc(C2C(C(C)=O)=C(O)C(=O)N2c2cccnc2)c(OC)c1 (stereo unspecified)	11	-10	3	4	3	6
C[C@H](CO)N1C[C@H](C)[C@H](CN(C)S(=O)(=O)c2cccc(F)c2)Oc2ncc(-c3cccc(C(=O)N(C)C)c3)cc2C1=O	·	5	·	·	8	·
Cn1c(C=O)c(C#Cc2ccccc2)c2ccccc21	6	-2	0	73*	-478	0
c1ccc2[nH]c(CSc3ncnc4c3oc3ccccc34)nc2c1	8	-15	-2	53*	-30	1
